# The campaign covered roughly 310,000 compounds. About 14,000 (4.5%) showed an effect of 50% or more. The effect is printed as a negative number. The sample as a whole holds a higher share of strong results than the screen did.
# Biological target: human ether-à-go-go-related gene (hERG) potassium channel (human, UniProt Q12809)
# Experiment: primary screen, population patch clamp on CHO cells stably expressing hERG; higher = less effect of the substance
# 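Also: peak tail current of the secondary pulse compared with the same well before compound.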
# Chain of human ether-à-go-go-related gene (hERG) potassium channel (Q12809 whole entry, looked up): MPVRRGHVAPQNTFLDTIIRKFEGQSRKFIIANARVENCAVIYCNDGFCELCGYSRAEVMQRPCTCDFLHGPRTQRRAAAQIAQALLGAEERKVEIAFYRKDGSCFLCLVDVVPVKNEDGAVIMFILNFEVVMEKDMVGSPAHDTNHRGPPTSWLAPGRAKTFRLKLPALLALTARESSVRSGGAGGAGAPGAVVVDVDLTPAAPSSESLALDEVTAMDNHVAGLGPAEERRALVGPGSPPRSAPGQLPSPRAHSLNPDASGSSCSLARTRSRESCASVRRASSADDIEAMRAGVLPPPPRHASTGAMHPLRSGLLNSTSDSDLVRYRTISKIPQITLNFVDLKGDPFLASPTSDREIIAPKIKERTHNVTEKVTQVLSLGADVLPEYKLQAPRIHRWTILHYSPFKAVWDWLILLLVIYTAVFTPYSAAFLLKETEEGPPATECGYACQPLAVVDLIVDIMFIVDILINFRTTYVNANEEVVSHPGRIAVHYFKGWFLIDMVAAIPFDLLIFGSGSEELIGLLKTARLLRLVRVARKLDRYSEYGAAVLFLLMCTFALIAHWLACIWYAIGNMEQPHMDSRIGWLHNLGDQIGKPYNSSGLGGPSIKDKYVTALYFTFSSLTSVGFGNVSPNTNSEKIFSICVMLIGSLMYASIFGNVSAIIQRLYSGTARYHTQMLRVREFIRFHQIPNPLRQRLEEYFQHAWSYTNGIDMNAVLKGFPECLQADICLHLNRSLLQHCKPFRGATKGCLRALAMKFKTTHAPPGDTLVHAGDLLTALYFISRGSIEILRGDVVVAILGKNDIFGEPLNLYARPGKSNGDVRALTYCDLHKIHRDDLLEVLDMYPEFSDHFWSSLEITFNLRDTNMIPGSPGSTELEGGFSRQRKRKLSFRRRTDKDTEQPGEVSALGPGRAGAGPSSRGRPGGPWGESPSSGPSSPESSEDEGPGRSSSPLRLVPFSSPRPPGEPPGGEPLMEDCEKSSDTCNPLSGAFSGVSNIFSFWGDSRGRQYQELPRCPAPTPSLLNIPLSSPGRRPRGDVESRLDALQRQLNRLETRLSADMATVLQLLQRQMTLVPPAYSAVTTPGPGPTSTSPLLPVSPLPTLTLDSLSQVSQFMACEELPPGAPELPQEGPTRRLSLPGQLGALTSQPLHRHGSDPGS
row,SMILES,"hERG current change (%, negative = inhibition) at 10uM [%]"
1,CCOCCCn1c(=NC(=O)c2ccco2)c(C(=O)OCC)cc2c(=O)n3cccc(C)c3nc21,-74
2,Nc1nc(CN2CCC(Cc3ccccc3)CC2)nc(Nc2ccccc2)n1,-82
3,CC/C(C)=N/NC(=O)c1[nH]c2ccc(C)cc2c1-c1ccccc1,0.516
4,Cl.c1ccc(-c2nc(NCCCn3ccnc3)c3oc4ccccc4c3n2)cc1,-4.89
5,COc1ccc(CC(=O)NC(C)CCc2ccccc2)cc1 (stereo not shown),5.43
6,Cc1cccc(-n2c(SCC(=O)O)nc3sc4c(c3c2=O)CCCC4)c1,16.6
7,CCN(CC)CCNC(=O)C1c2ccccc2C(=O)N(C)C1c1cn(C)c2ccccc12 (stereo not shown),-19.5
8,O=C(CCN1C(=O)c2cccc3cccc(c23)C1=O)NCc1cccnc1,-16.7
9,CCc1cc2c(=O)n(Cc3ccccc3)c(SC3CCOC3=O)nc2s1 (stereo not shown),-80.4
10,CCCn1c(SCC(=O)Nc2ccc(C(=O)Nc3ccccc3OC)cc2)n[nH]c1=O,11.9
11,CCOC(=O)C1CCN(C(=O)C(C)Oc2ccc(Br)cc2)CC1 (stereo not shown),-16.1
12,CN1CCN(CC(=O)Nc2ccc([N+](=O)[O-])cc2Br)CC1,-70.9
13,COc1cc2cc(CCCOC(=O)c3ccc(C#N)cc3)oc(=O)c2cc1OC,-65
14,CS(=O)(=O)c1ccccc1C(=O)NC1CCCc2ccccc21 (stereo not shown),66.1
15,O=c1cc(-c2ccccc2)cc(-c2ccccc2)n1CCCO,-31.9
16,COc1ccc(CN(CC(=O)NCc2ccc3c(c2)OCO3)C(=O)c2csnn2)cc1,-39.8
17,COc1ccc(S(=O)(=O)N2CCN(c3ccc(C)cc3C)CC2)cc1OC,5.72
18,NC1=NC(=O)/C(=C\c2cccs2)S1,8.6
19,CCCCCCSc1ccc([C@@H]2[C@H]3C(=O)N(CC)C(=O)[C@H]3[C@]3(C(=O)OC)CCCN23)cc1.O=C(O)C(F)(F)F,-7.59
20,CCOc1cc(/C=C2\C(=O)N(c3nc(-c4ccc(Br)cc4)cs3)N=C2c2ccccc2)ccc1O,4.44

row,SMILES,"hERG current change (%, negative = inhibition) at 10uM [%]"
1,CC(C)NC(=O)CN(Cc1ccc2c(c1)OCO2)C(=O)CCC(=O)Nc1ccccn1,1.7
2,O=C(c1ccco1)N1CCN(c2nc(-c3ccc(F)cc3)cs2)CC1,-34.9
3,COc1ccccc1CCNC(=O)C1CCC(=O)N(Cc2ccccc2OC)C1 (stereo not shown),-13.2
4,CC(C)(C)C(=O)Nc1nnc(SCC(=O)NC2CCCCC2)s1,2.34
5,CCC1CCCCN1CCCNC(=O)Cn1ncc2c(C)n(Cc3ccccc3Cl)c(C)c2c1=O (stereo not shown),-14.6
6,COc1ccc(CCN(C)C/C=C/c2ccccc2[N+](=O)[O-])cc1OC,-70.8
7,c1ccc(N2CCN(Cc3nc4ccccc4[nH]3)CC2)nc1,9.64
8,C=CCn1c(SCC(=O)Nc2ccc(NC(=O)c3ccco3)c(OC)c2)nnc1-c1ccncc1,-6.37
9,COCOc1cc(O)c(C(=O)/C=C/c2ccccc2)c(OCOC)c1,4.67
10,COCCN(C(=O)COC(=O)c1ccccc1Oc1ccccc1)c1c(N)n(Cc2ccccc2)c(=O)[nH]c1=O,-21.6
11,O=C(CCNS(=O)(=O)c1ccccc1C(F)(F)F)N1CCN(c2ccccc2O)CC1,-26.9
12,Cc1cccc(C)c1OCc1cc(C(=O)N(C)Cc2nc3ccccc3[nH]2)no1,-70.6
13,Oc1ccc2ccccc2c1CN1CCN(C/C=C/c2ccccc2)CC1,14
14,Cc1cccc(N2CCN(C(=O)COc3ccc4ccc(=O)oc4c3)CC2)c1C,5.66
15,CCCN1CCc2c(sc(NC(=O)CCS(=O)(=O)c3ccccc3)c2C(N)=O)C1.Cl,-27.3
16,Cc1oc2c(c(C)cc3oc(=O)c(CC(=O)N[C@H](C(=O)O)C(C)C)c(C)c32)c1C,15.2
17,COc1ccccc1CCNC(=O)c1ccc2nc[nH]c2c1,3.97
18,CC(C)(C)Nc1c2ccccc2nc2ccccc12,-68.2
19,COc1ccc(NC(=O)CN2CCN(c3c(C)cc(C)cc3C)CC2)cc1,3.97
20,COc1cc(CN2CCC(Cc3ccccc3)CC2)c([N+](=O)[O-])cc1OC,0.589
